An excerpt weighted towards active compounds, which were near 8.2% of everything screened.
SW480 rereplic – DNA re-replication induction in SW480 cells; AID 624297; 340,000 tested, 1.8% active; SW480 DNA re-replication, Hoechst DNA content imaging, 48 h; Potency, µM (top dose mostly 46.1 µM), hits mostly activators; further: nearly all actives have a fitted effect of over 55% in size
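Treated cells incubate 48 hr (37 C, 5% CO2), are stained 40 min with Hoechst, and nuclear fluorescence is enumerated; a rise in nuclei with high DNA signal marks re-replication.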
MCF10A rerep – DNA re-replication induction in MCF 10a cells; MCF 10A DNA re-replication, Hoechst nuclear intensity, 48 h; Potency, µM (top dose mostly 46.1 µM), hits mostly activators; 350,000 tested, 2.9% active; AID 624296; further: nearly all actives have a fitted effect of over 50% in size
ELG1 repair inh – blocks ELG1-dependent DNA repair in HEK293T cells | Potency, µM (doses to about 46.1 µM), most hits filed as inhibitors | AID 504467 | HEK293T ELG1-luciferase reporter, luminescence, 16 h; DNA damage induced by 5-fluorouridine | 330,000 tested, 2.3% active; further: nearly all actives have a fitted effect of over 55% in size
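Overnight (16 hr) co-exposure of 2,000 cells/well to 5-fluorouridine and compound at 37 °C preceded detection. Luciferase was quantified via ONE-Glo luminescence; loss of signal denotes inhibition.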
KB-V1 cytotox – KB-V1 MDR subline cytotoxicity; KB-V1 MDR cells viability, CellTiter-Glo, 72 h; Potency, µM (highest dose often 46.1 µM), usual class: cytotoxic; 400,000 tested, 3.4% active; AID 1347076; further: nearly all actives have a fitted effect of over 60% in size
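KB-V1 cells (P-gp-expressing MDR subline of KB-3-1) in phenol-red-free DMEM with 10% FBS were exposed to library compounds over a concentration series for 72 h at 37 degrees C. Viability read by CellTiter-Glo luminescence; concentration-effect curves fitted after normalization.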
KB-3-1 cytotox – kills parental KB-3-1 adenocarcinoma cells | KB-3-1 viability, CellTiter-Glo ATP luminescence, 72 h | Potency, µM (series often up to 46.1 µM), most hits filed as cytotoxic | 400,000 tested, 1.4% active | AID 1347075; further: nearly all actives have a fitted effect of over 60% in size
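Parental KB-3-1 viability, qHTS format: 72 h compound exposure, 37 °C; CellTiter-Glo; media-only wells and DMSO plates as controls; concentration-effect fits on corrected data.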
A number is an active result; . = inactive; ? = inconclusive; / = not tested or not shown; ! = not active in a repeat; [ ] = remark or other dose. The call rests on the fitted dose curve; in most records, active means well fitted curve in the direction sought with a large enough effect; inconclusive means small, poorly fitted or top-dose-only effect, or another doubt; inactive means no such curve, though single readings can be large; an effect the other way counts as inactive or inconclusive.

SMILES	SW480 rereplic	MCF10A rerep	ELG1 repair inh	KB-V1 cytotox	KB-3-1 cytotox
O=C(O)c1cc([N+](=O)[O-])ccc1C(=O)Nc1cccc([N+](=O)[O-])c1	.	.	?	.	.
CCOC(=O)c1cc(NC(=O)NC2CCCCC2)c(C)nc1C	.	.	.	?	.
O=C(Nc1cccc(-c2nnc(-c3ccccc3)o2)c1)c1ccco1	.	.	.	2.9µM	.
C=CCn1c(N)c(C(=O)OC(C)CC)c2nc3ccccc3nc21 (centres undefined)	.	.	.	8.2µM	.
O=C(Nc1cc(-c2nc3ccccc3s2)ccc1Cl)c1cc2ccccc2o1	/	/	/	.	.
CC(=O)NS(=O)(=O)c1ccc(NC(=O)C(Sc2ccccc2)c2ccccc2)cc1 (centres undefined)	.	.	.	?	.
O=S(=O)(NC1CCCCC1N1CCN(c2ccc(F)cc2)CC1)c1ccccc1 (centres undefined)	.	25.9µM	?	.	.
O=C(NCCC1=CCCCC1)c1coc(=O)c(Br)c1	9.2µM	12µM	.	?	?
O=C(CSCc1cccc(Cl)c1)OCc1nc2ccsc2c(=O)[nH]1	.	.	.	.	.
CC(NC(=O)CN1CCN(c2ccccc2F)CC1)c1ccccc1 (centres undefined)	.	.	.	.	.
CCn1c2ccccc2c2cc([N+](=O)[O-])ccc21	.	.	.	?	?
Cc1ccc2cc(C)c3nnc(SCC(=O)Nc4nc5c(s4)CCCC5)n3c2c1C	?	?	.	18µM	.
CCOc1ccc(S(=O)(=O)Nc2cc3c(C(=O)OC)c(COC)oc3c3ccccc23)cc1	/	/	/	15µM	3.7µM
COc1cc(C(=O)NC(=S)Nc2ccc(Cl)cn2)cc(OC)c1OC	18.4µM	?	.	?	.
CCOC(=O)c1c(C)[nH]c(C(=O)OC)c1CCC(=O)OC	.[9.22 µM]	.	.	.	.
CC(Cc1ccc(O)c(O)c1)C(C)Cc1ccc(O)c(O)c1 (centres undefined)	0.37µM!	?	/	.	.
Cc1cc(/C=N/NC(=O)c2ccc(CN3CCOCC3)cc2)c(C)n1-c1ccccc1	.	.	.	16µM	.
Clc1ccc2nc(Nc3ccccc3Cl)nc(-c3ccccc3)c2c1	/	/	/	.	.
COc1ccccc1OCC(=O)N/N=C/C=C/c1ccc([N+](=O)[O-])o1	?	?	?	16µM	?
CC1(C(=O)NCc2ccccc2)CCC(=O)N1CC(F)(F)F (centres undefined)	/	/	/	.	.
CCn1nc(NC(=O)c2ccccn2)c2cc3cccc(C)c3nc21	?	12µM	.	.	.
O=C(O)c1ccccc1OC1=NS(=O)(=O)c2ccccc21	/	/	/	.	?
CCc1ccc2c(CN3CCN(S(=O)(=O)c4ccccc4F)CC3)cc(=O)oc2c1	.	.	23.1µM	.	.
Cc1cccc(NC(=O)c2sc3nc4c(c(-c5cccs5)c3c2N)CN(C)CC4)c1	?	16.4µM	?	.	.
COc1ccc(CN(C)C[C@H]2OCc3cnnn3CCCC(=O)N([C@H](C)CO)C[C@@H]2C)cc1	/	/	/	?	.
COC(=O)c1ccc(N2CCCCC2)c(N)c1	.	.	?	.	.
COc1ccc(NC(=O)NCc2ccc3c(c2)OCO3)cc1OC	.	?	.	.	.
O=C(Cn1nc(-c2ccc(Cl)cc2)ccc1=O)NCc1ccccc1Cl	/	/	/	?	.
O=C1C=C(c2ccccc2C(F)(F)F)C[C@@H](c2ccc3c(c2)OCO3)C1	.	?	?	.	.

From PubChem BioAssay
